Assay [1] can be described thus: qHTS assay for cell viability of the p53RE-bla HCT-116 cell line (AID 743292). Further: nearly all actives have a fitted effect of over 55% in size. An outline of the steps: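 HCT-116 p53RE-bla cells seeded 4,000/well; 5 h at 37 C; compound (DMSO) added; 16 h at 37 C; CellTiter-Glo added, 30 min RT; luminescence read.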
(qHTS replaces the single test concentration by a dilution series.)

Assay [2] in a line: qHTS assay for measurement of the activity of small molecule inhibitors on Zika virus induced Caspase-3 activity in human iPSC derived neural progenitor cells (hNPCs) (AID 1224857). Further: nearly all actives have a fitted effect of over 65% in size. The method, boiled down:
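Zika virus (2 FFU/cell) infection of human iPSC-derived NPCs, 6 h, following 1 h compound preincubation. Read-out: Caspase-Glo 3/7 luminescence.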

A short description of assay [3]: qHTS assay for measurement of the activity of small molecule inhibitors on Zika virus induced Caspase-3 activity in human astrocytoma cells (AID 1224859). The method, boiled down:
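Caspase activation in ZIKV-infected SNB-19 cells (2 FFU/cell, 6 h) measured by Caspase-Glo 3/7 luminescence after 30 min RT; compound pre-incubated 1 h; normalised to uninfected and infected controls.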

Assay [4] is described as follows: qHTS profiling for inhibitors of Plasmodium falciparum (3D7) proliferation (AID 743322; call rule not given here;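 further: infected erythrocytes exposed to compound for 72 h before lysis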). The settings on record: P. falciparum 3D7 proliferation; at 28.7 µM (top of the series) unless noted. The method, boiled down: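 Parasite DNA was quantified by SYBR Green I fluorescence (ex 485, em 535 nm) after overnight lysis in saponin/Triton buffer at room temperature. Cultures at 0.3% parasitemia and 2.5% hematocrit were first exposed to compound for 72 h at 37 C; signals were normalised to artemisinin (0.29 uM) and vehicle wells.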

Assay [5] is described as follows: qHTS profiling for inhibitors of Plasmodium falciparum (DD2) proliferation (AID 743323; call rule not given here). The settings on record: lower = more inhibition; at 28.7 µM (top of the series) unless noted. An outline of the steps:
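P. falciparum Dd2-infected erythrocytes (0.3% parasitemia, 2.5% hematocrit) exposed 72 h at 37 C, 5% CO2. Lysis with SYBR Green, overnight at room temperature, fluorescence 485/535 nm; normalized to 0.29 uM artemisinin and DMSO.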

Records with an inconclusive call do not appear. Where a call stands in place of a potency, no number is given. Calls of active or inactive are those of the source. Unless noted, the call rests on the fitted dose curve; in most records, active means well fitted curve in the direction sought with a large enough effect; inconclusive means small, poorly fitted or top-dose-only effect, or another doubt; inactive means no such curve, though single readings can be large; an effect the other way counts as inactive or inconclusive.

Turning to `CN(C)CCCN1c2ccccc2Sc2ccc(Cl)cc21`, in assay [1], the Potency entry was “inactive”. The compound was called inactive in assay [2] and in assay [3].
For `NC(=O)c1ncn([C@@H]2O[C@H](CO)[C@@H](O)[C@H]2O)n1`, in assay [1], the Potency result is “inactive”. In addition, the compound was classed as inactive in assay [2] and in assay [3].
Consider `O=C1c2c(O)cccc2Cc2cccc(O)c21`, for which the Potency entry in assay [1] was “inactive”.
The compound `CN(C)CC[C@@H](c1ccc(Cl)cc1)c1ccccn1` returned a remaining parasite growth % (stronger effect = lower value) in assay [4] of 85.4%. The compound also yielded an activity, percent of control in assay [5] of 44.8%.

The values are drawn from PubChem BioAssay (NCATS).
